From PubChem BioAssay (NCATS)
Inconclusive results are not listed. Calls of active or inactive are those of the source. Unless noted, calls follow the shape of the dose curve; as a rule, active = well fitted curve in the direction sought with a large enough effect; inconclusive = small, poorly fitted or top-dose-only effect, or another doubt; inactive = no such curve, though single readings can be large; an effect the other way counts as inactive or inconclusive.

What was measured:
[1] = Cell Viability - MRC5 (AID 434; calls by dose curve;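 also: potency is read from the fitted curve at half-maximal effect; cells exposed to compound for 40 hours at 37 °C; potency reflects cytotoxicity seen as loss of intracellular ATP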); conditions: MRC5 lung fibroblast viability, qHTS
Method in brief: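 AC50 values come from Hill-equation fits of intracellular ATP loss, measured by CellTiter-Glo luminescence. Normal lung fibroblasts (MRC5) had 40 hr compound treatment at 37 C, normalized between DMSO and 100 uM tamoxifen.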

[2] = Cell Viability - HUV-EC-C (AID 542); conditions: HUV-EC-C endothelial cell viability, qHTS; series mostly up to 92.2 µM;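 also: cells exposed to compound for 40 hours; % is scaled to controls: 0 for no effect and ±100 for the full control effect; nearly all actives have a fitted effect of over 35% in size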
Method in brief: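 Cells were seeded at 1000 per well and incubated 5 hr at 37 °C before compound addition. After 40 hr at 37 °C, CellTiter-Glo reagent was added for 20 min and luminescence read. AC50 values came from Hill-equation modelling.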

[3] = Cellular Toxicity (caspase-3) HepG2 (AID 654); conditions: HepG2 caspase-3 activation, luminescence; series mostly up to 92.2 µM;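 also: cells exposed to compound for 16 hours before reading; 0% = DMSO alone and 100% = caspase signal from 100 µM tamoxifen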
Method in brief: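 Caspase 3/7 activation in HepG2 is measured as rising luminescence after a 16 hr treatment at 37 °C. Values are scaled between DMSO basal and 100 uM tamoxifen, and AC50 is fitted with the Hill equation.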

[4] = Cellular Toxicity (caspase-3) HUV-EC-C (AID 656); conditions: HUV-EC-C cells, caspase-3 activation (apoptosis); series mostly up to 92.2 µM
Method in brief: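 HUV-EC-C endothelial cells, 1000/well, were pre-incubated 5 hr at 37°C, then exposed to compounds for 16 hr at 37°C. Caspase-Glo 3/7 luminescence was read after 20 min at room temperature. AC50 came from Hill fits, normalized to DMSO and 100 uM tamoxifen.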

[5] = Cellular Toxicity (caspase-3) SHSY5Y (AID 657); conditions: SH-SY5Y caspase-3 activation; series mostly up to 91.7 µM
Method in brief: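 SH-SY5Y human neuroblastoma cells (1500/well) were treated with compounds for 16 h at 37 °C, then Caspase-Glo 3/7 luminescence was read after 1 h at room temperature. Data normalized to DMSO and 10 uM staurosporine; AC50 from Hill fits.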

[6] = Cellular Toxicity (caspase-3) MRC-5 (AID 659); conditions: MRC-5 cells, luminescence, normalized: DMSO 0%, 10 µM staurosporine 100%; series mostly up to 91.7 µM
Method in brief: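 Luminescent Caspase-Glo 3/7 read-out (1 h, room temperature) after a 16 h, 37 °C compound exposure of MRC-5 lung fibroblasts at 1500 cells/well. Concentration-response AC50 from Hill equation; 0% DMSO, 100% 10 uM staurosporine.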

[7] = Cellular Toxicity (caspase-3) Mesangial (AID 660); conditions: mesangial cells, normalized: DMSO 0%, 100 µM tamoxifen 100%; series mostly up to 91.7 µM;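 also: combined caspase 3 and 7 activity read by Caspase-Glo luminescence; cells exposed to compound for 16 h before the caspase read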
Method in brief: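 Seed cells derived from normal human renal glomeruli, incubate 5 h, add compounds across concentrations and incubate 16 h at 37 °C. Caspase 3/7 activation is then quantified by luciferase light, with AC50 derived by Hill modeling.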

[8] = Cellular Toxicity (caspase-3) SK-N-SH (AID 661); conditions: SK-N-SH caspase-3 activation, qHTS, DMSO as zero, staurosporine as full; series mostly up to 91.7 µM
Method in brief: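 Cells were seeded and incubated 5 hr at 37 °C, dosed with compound over a concentration range for 16 hr, then given Caspase-Glo 3/7 reagent for 1 hr at room temperature before luminescence reading.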

[9] = Cellular Toxicity (caspase-3) H-4-II-E (AID 663); conditions: H-4-II-E rat hepatoma; Potency: caspase-3 activation; series mostly up to 92.2 µM
Method in brief: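 Caspase 3/7 activation measured by luminescent aminoluciferin substrate cleavage after 16 hr compound treatment of H-4-II-E cells in complete medium. Increase normalized between DMSO (basal) and 100 uM tamoxifen (100%); Hill-equation AC50 from concentration-response.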

[10] = Cellular Toxicity (caspase-3) N2a (AID 665); conditions: N2a cells, luminescence, normalized: DMSO 0%, 10 µM staurosporine 100%; series mostly up to 92.2 µM;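 also: compound exposure lasted 16 h at 37 °C before readout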
Method in brief: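 Caspase-3/7 activation, measured as increased luminescence from aminoluciferin release, is quantified in mouse N2a cells exposed to compounds for 16 h. Values are normalized to DMSO and 10 uM staurosporine, with AC50 derived by Hill modelling.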

[11] = Cellular Toxicity (caspase-3) NIH 3T3 (AID 666); conditions: NIH 3T3 caspase-3 activation, apoptosis/toxicity, 0% DMSO, 100% is 100 µM tamoxifen; series mostly up to 92.2 µM;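 also: 0% = DMSO basal and 100% = 100 µM tamoxifen stimulation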
Method in brief: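 Cells were plated at 1000 per well and incubated 5 hr at 37°C, then compound was added for 16 hr. Caspase-Glo 3/7 reagent followed for 20 min at room temperature before luminescence was read.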

[12] = Cellular Toxicity (caspase-3) Renal Proximal Tubule (AID 667); conditions: renal proximal tubule cells, primary cells freshly taken from rat; Potency: caspase-3 activation; series mostly up to 91.7 µM;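 also: cells exposed to compound for 16 hours at 37 °C before detection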
Method in brief: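 Primary rat proximal tubule cells, 1000/well, 5 h plating at 37 °C, then compound 16 h at 37 °C. Caspase-Glo 3/7 reagent, 1 h RT, luminescence. Normalized to DMSO (basal) and 10 uM staurosporine (100%); Hill-fit AC50.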

[13] = MultiTox-Fluor Cytotoxicity Assay - LYMP1-001 - Dead Cells (AID 946); conditions: LYMP1-001 lymphoblastoid cells, dead-cell protease fluorescence; series mostly up to 92.2 µM;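 also: 0% = DMSO and 100% = tetraoctylammonium bromide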
Method in brief: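 In this qHTS, 15 uM tetraoctylammonium bromide defined 100% and DMSO defined basal activity. Lymphoblastoid cells (LYMP1-001, 2500 per well) received compound for 16 hr at 37 C before a fluorogenic dead-cell substrate readout at 485/520 nm.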

[14] = MultiTox-Fluor Cytotoxicity Assay - LYMP1-003 - Dead Cells (AID 961); conditions: LYMP1-003 lymphoblastoid cells, dead-cell protease fluorescence; series mostly up to 92.2 µM;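 also: 0% = DMSO and 100% = tetraoctylammonium bromide; nearly all actives have a fitted effect of over 70% in size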
Method in brief: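 Acute toxicity is scored as increased dead-cell protease activity in human lymphoblastoid LYMP1-003 cells after 16 h compound exposure in complete culture medium. Activity is normalized to DMSO basal and 15 uM tetraoctylammonium bromide as full response.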

[15] = MultiTox-Fluor Cytotoxicity Assay - LYMP1-003 - Live Cells (AID 962); conditions: LYMP1-003 lymphoblastoid cells, MultiTox-Fluor live-cell protease fluorescence; series mostly up to 92.2 µM;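 also: 0% = DMSO only and full loss = 92 µM tetraoctylammonium bromide; cytotoxic hits lower the live-cell protease signal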
Method in brief: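 Acute cytotoxicity is scored as a drop in live-cell protease activity in human lymphoblastoid LYMP1-003 cells after 16 hr compound exposure at 37 C. AC50 values come from Hill-equation modelling of concentration-response data.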

[16] = Cell Viability - LYMP1-003 - Assay at 24 hr (AID 963); conditions: LYMP1-003 lymphoblastoid cell viability; series mostly up to 92.2 µM;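 also: plate controls were DMSO only for no effect and tetraoctylammonium bromide positive control for full effect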
Method in brief: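 Cytotoxicity is scored as a concentration-dependent fall in ATP-linked luciferase signal in human lymphoblastoid LYMP1-003 cells treated 24 hr at 37 C in complete culture medium.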

[17] = qHTS Assay for Identification of Small Molecule Inducers of Hypoxia Response (AID 2120; active = well fitted curve in the direction sought with a large enough effect in the signal ratio, with a control signal flat, not every such curve was filed as active; the % refers to the signal ratio; also: 0% is about no effect); conditions: hypoxia response reporter cells, beta-lactamase ratio readout; series mostly up to 104 µM
Method in brief: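 Cell-based qHTS for reporter induction: hypoxia response element controlled beta-lactamase in ME-180 cells. Compounds incubated 17 h at 37 degrees C; activity from blue/green (460/530 nm) ratio, inducers ranked by AC50.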

[18] = molecular target: Peroxisome proliferator-activated receptor alpha (Homo sapiens) (UniProt Q07869); assay: qHTS assay for small molecule agonists of the peroxisome proliferator-activated receptor alpha (PPARalpha) signaling pathway (AID 651778); conditions: PathHunter PPARalpha complementation, chemiluminescence, 6 h; max response: stronger effect = higher value; also: % of control where 0% means no effect
Method in brief: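 Chemiluminescence from complemented enzyme reported PPARalpha activation in cells after 6 hr of compound treatment at 37 C. The detection reagent was incubated for 60 min at room temperature, and compounds were scored as agonists.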

[19] = qHTS assay for small molecule agonists of the antioxidant response element (ARE) signaling pathway measured by Nrf2-dependant transcriptional activity - cell viability counter screen (AID 720653; active = well fitted curve in the direction sought with a large enough effect in the repeat runs; an effect the other way counts as inactive or inconclusive; also: % is scaled to controls: 0 for no effect and ±100 for the full control effect); conditions: ARE-bla HepG2 viability, CellTiter-Glo ATP luminescence, 16 h; max response: stronger effect = lower value
Method in brief: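 Cytotoxicity counter screen: intracellular ATP quantified by CellTiter-Glo luminescence in the same ARE-bla HepG2 plates, after 16 h compound exposure and a 2 h beta-lactamase substrate step.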

[20] = qHTS assay for cell viability of the p53RE-bla HCT-116 cell line (AID 743292); conditions: p53RE-bla HCT-116 viability, ATP luminescence, 16 h; series mostly up to 95 µM; also: % is scaled to controls: 0 for no effect and ±100 for the full control effect; nearly all actives have a fitted effect of over 55% in size
Method in brief: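 CellSensor p53RE-bla HCT-116 cells (4,000/well) pre-incubated 5 h at 37 C, then exposed to compounds in DMSO for 16 h at 37 C. Viability read as ATP content by CellTiter-Glo luminescence after 30 min at room temperature.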

Chain of Peroxisome proliferator-activated receptor alpha (Homo sapiens) (Q07869 whole entry, looked up): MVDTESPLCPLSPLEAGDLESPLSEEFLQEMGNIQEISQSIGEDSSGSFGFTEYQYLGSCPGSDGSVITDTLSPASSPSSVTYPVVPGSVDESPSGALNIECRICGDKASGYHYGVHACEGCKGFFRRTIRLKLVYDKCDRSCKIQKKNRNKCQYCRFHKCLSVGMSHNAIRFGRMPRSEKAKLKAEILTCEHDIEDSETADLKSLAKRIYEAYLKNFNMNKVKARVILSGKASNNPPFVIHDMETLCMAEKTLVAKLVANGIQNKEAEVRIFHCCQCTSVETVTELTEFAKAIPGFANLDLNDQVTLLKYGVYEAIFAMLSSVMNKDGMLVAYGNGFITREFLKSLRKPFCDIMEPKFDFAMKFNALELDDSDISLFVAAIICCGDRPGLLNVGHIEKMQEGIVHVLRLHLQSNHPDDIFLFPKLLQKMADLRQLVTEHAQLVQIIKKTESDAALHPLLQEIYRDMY

c1ccncc1
inactive: Potency [1] > 92 µM | Potency [2] | Potency [3] | Potency [4] | Potency [5] | outcome [6] | outcome [7] | outcome [8] | Potency [9] | outcome [10] | outcome [11] | Potency [12] | Potency [13] | Potency [14] | Potency [15] | Potency [16] | Potency [17] | max response [18] -4.5% | max response [19] -7.78% | Potency [20]

Oc1ccc2c(c1)OCO2
inactive: Potency [1] > 92 µM | Potency [2] | Potency [3] | Potency [4] | Potency [5] | outcome [6] | outcome [7] | outcome [8] | Potency [9] | outcome [10] | outcome [11] | Potency [12] | Potency [13] | Potency [14] | Potency [15] | Potency [16] | Potency [17] | max response [18] -2.87% | max response [19] 5% | Potency [20]

COc1ccc(C)cc1N
inactive: Potency [1] > 92 µM | Potency [2] | Potency [3] | Potency [4] | Potency [5] | outcome [6] | outcome [7] | outcome [8] | Potency [9] | outcome [10] | outcome [11] | Potency [12] | Potency [13] | Potency [14] | Potency [15] | Potency [16] | Potency [17] | max response [18] -6.24% | max response [19] -10.4% | Potency [20]

CCNC(=S)NCC
inactive: Potency [1] > 92 µM | Potency [2] | Potency [3] | Potency [4] | Potency [5] | outcome [6] | outcome [7] | outcome [8] | Potency [9] | outcome [10] | outcome [11] | Potency [12] | Potency [13] | Potency [14] | Potency [15] | Potency [16] | Potency [17] | max response [18] -2.88% | max response [19] -3.61% | Potency [20]

O=[N+]([O-])c1cccc(I)c1
inactive: Potency [1] > 92 µM | Potency [2] | Potency [3] | Potency [4] | Potency [5] | outcome [6] | outcome [7] | outcome [8] | Potency [9] | outcome [10] | outcome [11] | Potency [12] | Potency [13] | Potency [14] | Potency [15] | Potency [16] | Potency [17] | max response [18] -0.601% | max response [19] 2.94% | Potency [20]

c1cc2c3c(c1)ccc1cccc(c13)C2
inactive: Potency [1] > 92 µM | Potency [2] | Potency [3] | Potency [4] | Potency [5] | outcome [6] | outcome [7] | outcome [8] | Potency [9] | outcome [10] | outcome [11] | Potency [12] | Potency [13] | Potency [14] | Potency [15] | Potency [16] | Potency [17] | max response [18] 6.26% | max response [19] -4.5% | Potency [20]
